# Laboratory results reported in PubChem BioAssay (NCI).
# This is part of a sample that, as a whole, favours compounds with a hit. Of some 79,000 tested, about 15% had one in any assay. Unmarked numbers belong to inactive results. Active and inactive are the calls of the source. Rule as the data show it: active = growth inhibition above about 70%; inactive = the rest.
# What was measured:
# [1] = NCI Yeast Anticancer Drug Screen. Data for the rad50 strain (AID 155);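 also: 0% = growth of vehicle-only cultures of the same strain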; conditions: S. cerevisiae rad50 strain growth inhibition, hits give high values
# Procedure, shortened: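 Growth of the mutant yeast was measured after compound exposure and referenced to vehicle-treated cultures.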
# [2] = NCI Yeast Anticancer Drug Screen. Data for the mec2-1 strain (AID 157); conditions: S. cerevisiae mec2-1 strain, hits give high values
# Procedure, shortened: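 Mutant yeast (mec2-1) grown with compound; growth inhibition relative to vehicle control reported.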
# [3] = NCI Yeast Anticancer Drug Screen. Data for the sgs1 mgt1 strain (AID 161);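 also: 0% = growth of cultures given vehicle only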; conditions: S. cerevisiae sgs1 mgt1 strain, hits give high values
# Procedure, shortened: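 Percent growth inhibition was derived by comparing compound-exposed mutant yeast with vehicle-exposed cultures. The strain carries alterations in DNA damage repair.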
# [4] = NCI Yeast Anticancer Drug Screen. Data for the cln2 rad14 strain (AID 165);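 also: 0% = growth equal to vehicle treated cultures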; conditions: S. cerevisiae cln2 rad14 strain, hits give high values
# Procedure, shortened: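 Readout is yeast growth inhibition versus vehicle-treated controls, using a strain with cln2 and rad14 alterations exposed to compound.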
# [5] = NCI Yeast Anticancer Drug Screen. Data for the bub3 strain (AID 167); conditions: S. cerevisiae bub3 mutant strain, hits give high values
# Procedure, shortened: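 Whole-cell yeast assay. The mutant strain was incubated with compounds, and growth inhibition was determined by comparison with vehicle-treated cells.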
# [6] = NCI Yeast Anticancer Drug Screen. Data for the mlh1 rad18 strain (AID 175); conditions: S. cerevisiae mlh1 rad18 strain growth inhibition, hits give high values
# Procedure, shortened: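 Genetically defined yeast (DNA repair-deficient) exposed to compounds; growth inhibition determined relative to vehicle.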
# [7] = at 5.0 µM (retest, dose inferred, filed as 0.5)
# [8] = at 50.0 µM (retest, dose inferred, filed as 5.0)
SMILES,"growth inhibition [1, 7]","growth inhibition [1, 8]",growth inhibition ([1]; at 50.0 µM),"growth inhibition [2, 7]","growth inhibition [2, 8]",growth inhibition ([2]; at 50.0 µM),"growth inhibition [3, 7]","growth inhibition [3, 8]",growth inhibition ([3]; at 50.0 µM),"growth inhibition [4, 7]","growth inhibition [4, 8]",growth inhibition ([4]; at 50.0 µM),"growth inhibition [5, 7]","growth inhibition [5, 8]",growth inhibition ([5]; at 50.0 µM),"growth inhibition [6, 7]","growth inhibition [6, 8]",growth inhibition ([6]; at 50.0 µM)
O=c1cccc(C2CCc3cc(O)ccc3C2)[nH]1 (configuration not stated),-5%,3%,-2.85%,3%,1%,3.35%,-3%,4%,-5.05%,1%,-18%,22.6%,-3%,-11%,-11.3%,-6%,5%,13.2%
CCOC(=O)CNC(=O)CNC(=O)CNC(c1ccccc1)(c1ccccc1)c1ccccc1,-8%,56%,66.5%,41%,69%,60.3%,-13%,81% (active),55.1%,-10%,26%,68.8%,-1%,61%,38.4%,15%,83% (active),63.7%
C=C1C(=O)O[C@H]2C3C(=C(C)CC[C@@H]12)C(=O)[C@@H]1OC31C (some centres not stated),22%,49%,36.8%,16%,52%,37.2%,35%,74% (active),46%,19%,51%,34%,21%,60%,23.9%,19%,62%,46.2%
C(=C\N1CCCCC1)/c1nnnn1-c1ccccc1,-23%,6%,34.5%,-18%,-21%,54.1%,-31%,-18%,71.9% (active),-17%,-22%,11.8%,-29%,-31%,54.6%,-4%,1%,72.7% (active)
CN[C@@H](Cc1cccc2ccccc12)C(=O)N[C@@H](CC(C)C)B(O)O,34%,51%,27.1%,37%,40%,12.1%,16%,18%,3.85%,53%,54%,59.4%,25%,16%,36.5%,33%,60%,16.4%
O=C(Nc1cc(Cl)c(Cl)cc1Cl)C(=O)C(C(=O)c1ccc2ccccc2c1)C1OC(=O)c2ccccc21 (configuration not stated),17%,17%,67.7%,2%,2%,37.2%,15%,15%,63.9%,6%,6%,64.5%,-8%,-8%,59.2%,-14%,-14%,40%
COC(=O)c1nnn(-c2cc(Cl)ccc2Cl)c1C(=O)c1ccc(Cl)c(Cl)c1,12%,98% (active),98.8% (active),4%,98% (active),96.8% (active),14%,98% (active),99% (active),6%,97% (active),95.5% (active),18%,99% (active),95.3% (active),17%,99% (active),99% (active)
COc1cc(Cc2n[nH]c(=S)n2-c2ccccc2)c(S(N)(=O)=O)cc1OC,4%,4%,10.1%,1%,4%,0.85%,9%,-16%,-2.75%,0%,4%,8.55%,-2%,3%,0.15%,0%,-62%,11.4%
Cc1cccc2c1C(=O)N(CC[P+](c1ccccc1)(c1ccccc1)c1ccccc1)C2=O,77% (active),85% (active),58.1%,58%,87% (active),70.3% (active),70% (active),93% (active),61.9%,58%,91% (active),35.3%,80% (active),95% (active),70.5% (active),64%,86% (active),67.9%
O=C(OC1CC2CC1C1CC=CC21)c1ccccc1 (configuration not stated),-3%,-3%,-5.55%,-6%,2%,10.9%,-8%,1%,-3.8%,-5%,-24%,-4.4%,46%,68%,21.9%,-5%,-3%,-3.95%
O=C1C(Cl)=C(N2C(=O)CCC2=O)C(=O)c2ccccc21,77% (active),98% (active),87.6% (active),99% (active),99% (active),90.4% (active),99% (active),100% (active),91.6% (active),94% (active),99% (active),89.4% (active),100% (active),99% (active),88.9% (active),72% (active),98% (active),89% (active)
CCCCCCC(O)(CCCCCC)CCCCCC,-1%,-34%,83.3% (active),-3%,-34%,32.8%,-3%,-31%,42.8%,1%,-41%,23.9%,0%,-12%,5.3%,1%,-31%,44.1%
c1ccc(CN2CCC3(CC2)SSC2(CCN(Cc4ccccc4)CC2)SS3)cc1,0%,34%,73.1% (active),14%,-3%,24.4%,5%,35%,30.9%,31%,21%,29.8%,16%,18%,42.2%,7%,19%,45.9%
c1ccc(N=Nc2n[nH]c3ccccc23)cc1,-144%,94% (active),98.6% (active),-51%,74% (active),98.8% (active),-66%,85% (active),92.6% (active),-59%,29%,98% (active),-65%,91% (active),97.1% (active),-119%,94% (active),97% (active)
CCOc1cnn(-c2ccccc2)c(=O)c1SCc1ccc(Cl)c(Cl)c1,-4%,27%,37.5%,-3%,56%,8.95%,2%,73% (active),65.8%,-11%,44%,53.1%,4%,82% (active),40.3%,-4%,56%,32.4%
O=C(NCCN1CCCC1)c1cn2c(ccc3sc4ccccc4c(=O)c32)n1,29%,89% (active),66%,21%,71% (active),49.6%,19%,77% (active),46%,19%,54%,37.2%,20%,76% (active),25.9%,26%,81% (active),20.4%
O=C1NN(C2=NNC3(C(=O)N2)c2ccccc2-c2ccccc23)C(c2ccccc2)=N/C1=C/c1ccc(Cl)cc1,-9%,-5%,32.4%,-13%,-5%,17.4%,-1%,6%,-13.5%,-10%,3%,-3.25%,-16%,-16%,18.4%,-48%,-10%,44.1%
CCCCc1c2c(nc3c1CCC/C3=C\c1ccccc1)C(=O)C(CN(C)C)CC2 (configuration not stated),16%,96% (active),86.3% (active),10%,97% (active),89.1% (active),29%,97% (active),86.5% (active),11%,96% (active),86.8% (active),13%,95% (active),84.5% (active),11%,96% (active),84.5% (active)
N#CCC(=O)N/N=C(/CC1(O)C(=O)Nc2c(Cl)cc(Cl)cc21)c1ccccc1 (configuration not stated),2%,35%,69.4%,10%,43%,59.6%,-1%,-6%,71.1% (active),-7%,23%,-20%,3%,22%,26.4%,5%,16%,75.2% (active)
